Several values for one entry are separate records, joined by “and”; a condition that tells them apart may be missing. Equal entries are not always repeated. The panel holds about 83,000 compounds, 20% with a hit somewhere; the sample as a whole holds those more often.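 Cells were grown in 96-well plates and exposed to the test compound at a single concentration for 48 hours; results are reported as percent growth, with values below 10 considered active.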 Activity calls are given as the source filed them.
Experiments:
Assay in all cases: NCI-60 one-dose screen, 48 h (100 = growth as untreated, 0 = no growth, -100 = all killed)
Conditions in all cases: 10 µM unless noted
T-47D breast = tested on: T-47D breast
BT-549 breast = tested on: BT-549 breast
MDA-MB-435 melanoma = tested on: MDA-MB-435 melanoma
SW-620 colon = tested on: SW-620 colon
MCF7 breast = tested on: MCF7 breast
HCC-2998 colon = tested on: HCC-2998 colon
KM12 colon = tested on: KM12 colon
HCT-116 colon = tested on: HCT-116 colon

Row | Structure (SMILES) | growth (T-47D breast) | growth (BT-549 breast) | growth (MDA-MB-435 melanoma) | growth (SW-620 colon) | growth (MCF7 breast) | growth (HCC-2998 colon) | growth (KM12 colon) | growth (HCT-116 colon)
1 | Cc1c(O)nc(N)[nH]c1=O | 114% (inactive) | 116% (inactive) | 103% (inactive) | 102% (inactive) | 99% (inactive) | 92.8% (inactive) | 106% (inactive) | –
2 | COCCCNC1=C(C#N)C(=O)NC(c2cccs2)S1 (stereo not given) | 89% (inactive) | 96% (inactive) | 95.9% (inactive) | 113% (inactive) | 89.6% (inactive) | 108% (inactive) | 108% (inactive) | –
3 | Cc1cc(Cl)nc(Nc2ccccc2)n1 | 90.4% (inactive) | 108% (inactive) | 98% (inactive) | 104% (inactive) | 93.7% (inactive) | 98.6% (inactive) | 97.8% (inactive) | –
4 | N=c1sc2ccccc2n1CC(=O)O | 95.8% (inactive) | 99.2% (inactive) | 113% (inactive) | 103% (inactive) | 99% (inactive) | 108% (inactive) | 106% (inactive) | –
5 | COC(=O)CCOc1ccccc1 | 103% (inactive) | 91.7% (inactive) | 109% (inactive) | 107% (inactive) | 89.3% (inactive) | 91% (inactive) | 102% (inactive) | 103% (inactive)
6 | Clc1ccc(/C=C/c2ccc3ccccc3n2)cc1 | 18.6% (inactive) and 65.6% (inactive) and 52.5% (inactive) | 58.7% (inactive) and 107% (inactive) and 94.8% (inactive) | -38.5% (active) and 85.2% (inactive) and 92.6% (inactive) | 22.8% (inactive) and 108% (inactive) and 97.1% (inactive) | 15.1% (inactive) and 65.5% (inactive) and 67.1% (inactive) | 7.83% (active) and 104% (inactive) and 91.5% (inactive) | 16.3% (inactive) and 97% (inactive) and 94.7% (inactive) | –
7 | CCOC(=O)CN1CCC(C(=O)OCC)CC1 | 102% (inactive) | 105% (inactive) | 114% (inactive) | 108% (inactive) | 103% (inactive) | 103% (inactive) | 109% (inactive) | 98.1% (inactive)
8 | O=C1C2=C(Nc3cc(Cl)ccc3N2)OC1c1c[nH]c2ccc(COc3ccccc3)cc12 (stereo not given) | 68.4% (inactive) | 26.7% (inactive) | 84.6% (inactive) | 85% (inactive) | 64.2% (inactive) | 83.7% (inactive) | 87.1% (inactive) | –
9 | COc1ccc(/C=N/Nc2nc3ccccc3s2)cc1 | 86.6% (inactive) | 97.6% (inactive) | 83.3% (inactive) | 94.8% (inactive) | 61.1% (inactive) | 104% (inactive) | 87.6% (inactive) | –
10 | COc1ccc(-n2[nH]c3c(cnc4ccccc43)c2=O)cc1 | 88.3% (inactive) | 90% (inactive) and 95.4% (inactive) | 94.7% (inactive) and 97.3% (inactive) | 106% (inactive) and 103% (inactive) | 98.8% (inactive) and 93.1% (inactive) | 69.2% (inactive) and 107% (inactive) | 99.1% (inactive) and 97.7% (inactive) | –
11 | N=C(N=C(N)N)N1CCOCC1 | 91.2% (inactive) and 95.4% (inactive) | 115% (inactive) and 103% (inactive) | 108% (inactive) and 106% (inactive) | 96.3% (inactive) and 103% (inactive) | 92.9% (inactive) and 91.5% (inactive) | 109% (inactive) and 97.1% (inactive) | 105% (inactive) and 100% (inactive) | 104% (inactive) and 96.4% (inactive)
12 | CN(C)c1ccc(C(=N)c2ccc(N(C)C)cc2)cc1 | 16.9% (inactive) and 33.1% (inactive) | 70.1% (inactive) and 40.6% (inactive) | -7.96% (active) and -36.7% (active) | 9.98% (active) and 17.7% (inactive) | 10.1% (inactive) and 2.28% (active) | 52.4% (inactive) and 48% (inactive) | 14.4% (inactive) and 18.7% (inactive) | 18.5% (inactive) and 11.9% (inactive)
13 | OCCCc1ccccc1 | 112% (inactive) | 101% (inactive) | 108% (inactive) | 107% (inactive) | 101% (inactive) | 108% (inactive) | 109% (inactive) | –
